# Source: PubChem BioAssay
# Sampled rows, rich in hits. Any-hit rate of the full collection: about 19%.
# HT1080-NT tox: kills 2HG-producing HT-1080-NT fibrosarcoma cells; 1.6% of 360,000 active; Potency, µM (doses to about 46.1 µM), most hits filed as cytotoxic; AID 686970; HT-1080-NT fibrosarcoma viability, CellTiter-Glo ATP luminescence, 48 h;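 further: NT is the 2HG producing partner of a matched IDH1 knockdown line; nearly all actives have a fitted effect of over 55% in size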
#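 Fibrosarcoma NT cells, 750 per well in 5% FBS RPMI, were exposed to compound for 48 hours. Viability: CellTiter-Glo luminescence.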
# uPA generation: blocks generation of uPA at the cell surface; cell surface uPA generation assay, qHTS; Potency, µM (titrated, usually from 38.3 µM), most hits filed as inhibitors; 0.31% of 330,000 active; active means well fitted inhibition curve with a large enough effect; inconclusive means small, poorly fitted or top-dose-only effect; inactive means no such curve, though single readings can be large or run the other way; tested in mouse RAW 264.7 cells; further: nearly all actives have a fitted effect of over 55% in size
# IL1B secr inh: inhibitors of inflammasome signaling (IL-1 beta secretion) | THP-1 LPS/ATP IL-1B secretion, AlphaLISA, 16 h; hits give low values | activity change, % at 57.5 µM | 4.7% of 360,000 active; in the data active means activity change below about -50%; inconclusive means mostly about -30% to -49%
#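 Secreted IL-1B measured by AlphaLISA bead assay after 16 h compound exposure of THP-1 cells; compounds (final up to 57.5 uM) added 1 h before LPS (250 ng/mL) and ATP (1.25 mM) stimulation; lower signal means less secretion.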
# DT40 TDP1 CPT: growth inhibition of DT40 Tdp1-/-;hTDP1 cells with camptothecin (screen for TDP1 inhibitors); chicken DT40 Tdp1-/-;hTDP1 cells + 20 nM CPT, ATP luminescence, 48 h; Potency, µM (highest dose often 46.2 µM), hits mostly inhibitors; 12% of 420,000 active; AID 686979; further: nearly all actives have a fitted effect of over 55% in size
#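 Chicken DT40 Tdp1-/- cells complemented with human TDP1, 400 cells/well, exposed to compounds plus 20 nM camptothecin for at least 48 h at 37 C; viability read as ATP content by CellTiter-Glo luminescence.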
# TDP1 cell noCPT: qHTS for Inhibitors of human tyrosyl-DNA phosphodiesterase 1 (TDP1): qHTS in cells in absence of CPT; 15% of 420,000 active; Potency, µM (highest dose often 46.2 µM), most hits filed as inhibitors; AID 686978, 2013; DT40 Tdp1-/- hTDP1 cells, no CPT, ATP luminescence, 48 h; further: nearly all actives have a fitted effect of over 55% in size
#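 Luminescent ATP content (CellTiter-Glo) served as the growth readout. Knockout chicken DT40 cells expressing human TDP1 were exposed to compounds without camptothecin for a minimum 48 hr at 37 °C.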
# HT1080 IDH1KD tx: toxicity to HT-1080 IDH1 knockdown cells (counter line); Potency, µM (top dose mostly 46.1 µM), most hits filed as cytotoxic; 2% of 360,000 active; AID 686971; HT-1080 IDH1 knockdown viability, ATP luminescence, 48 h
#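 In this qHTS, HT-1080 cells depleted of IDH1 are exposed for 48 h at 37 °C to compound titrations. Toxicity is scored from CellTiter-Glo luminescence, with DMSO as full viability and medium alone as none.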
# A number is an active result; n = inactive; u = inconclusive; x = not tested or not shown; ! = repeats disagree; [ ] = remark or other dose. Unless noted, the call rests on the fitted dose curve; in most records, active means well fitted curve in the direction sought with a large enough effect; inconclusive means small, poorly fitted or top-dose-only effect, or another doubt; inactive means no such curve, though single readings can be large; an effect the other way counts as inactive or inconclusive.
SMILES,HT1080-NT tox,uPA generation,IL1B secr inh,DT40 TDP1 CPT,TDP1 cell noCPT,HT1080 IDH1KD tx
CCc1nn(CC(=O)NC(C)C)c(=O)c2cc3cc(F)ccc3n12,x,x,x,n,n,x
COc1ccc(Cl)cc1NC(=O)C1CCCN(S(C)(=O)=O)C1 (configuration not stated),n,n,n,n,n,n
CC1(Cc2cccc(C(F)(F)F)c2)C(=O)Nc2c(Cl)ccc(Cl)c21 (configuration not stated),u,x,n,u,u,u
COc1ccc(N2CCN(Cc3nc(N)nc(Nc4ccc(C)c(Cl)c4)n3)CC2)cc1,u,x,n,9.2µM,16.4µM,u
N=c1n(Cc2ccccc2)c2ccccc2n1CC(O)COc1ccc(Cl)cc1Cl (configuration not stated),29.1µM,n,-103.1,20.6µM,7.31µM,11.6µM
COc1cccc(-c2nnc(NC(=O)c3ccc4ncsc4c3)o2)c1,n,n,n,16µM,15µM,u
O=S(=O)(NC1CCCC1)c1ccc(F)cc1F,n,x,n,n,n,n
Cc1cc(Oc2ccccc2)nc(-c2ccccc2)n1,n,x,n,n,n,n
O=C1c2oc3ccc(F)cc3c(=O)c2C(c2ccc(F)cc2)N1CCCN1CCOCC1 (configuration not stated),n,n,n,n,n,n
COc1cccc(Cn2c(C(C)n3c(-c4cnccn4)nc4ccccc43)nc3ccccc32)c1 (configuration not stated),u,x,u,u,21µM,15µM
Cc1cc(C(=O)CSc2nc(N)cc(=O)[nH]2)c(C)n1CCc1ccc(F)cc1,n,n,n,18µM,12µM,26µM
Cc1nc2ccccn2c(=O)c1NC(=O)c1ccc2c(c1)OCO2,n,x,n,n,n,n
Cc1ncc2c(c1CNC(=O)c1ccc3c(c1)OCO3)CCN(C(=O)c1cc3ccccc3n1C)C2,x,x,x,n[9.04 µM],n,x
CCOc1ccc2ccccc2c1C(=O)N1CCN(c2ccccc2)CC1,u,x,n,u,16µM,7.9µM
CCOc1ccccc1CNC(=O)CCCn1nc(C)c2sc3ccccc3c2c1=O,x,x,x,n,u,x
CCOc1ccc(OCC)c(NC(=O)C2CCN(S(=O)(=O)c3c(C)noc3/C=C/c3ccccc3F)CC2)c1,x,x,x,n,n,x
COc1ccc2oc(C(=O)NCc3ccccc3CN3CCCC3)c(C)c2c1,n,n,n,21µM,u,n
Cc1ccc(C(=O)OC(C(=O)O)C(OC(=O)c2ccc(C)cc2)C(=O)O)cc1 (configuration not stated),n,n,n,n,n,n
CSc1ccccc1-c1nc(-c2ccncc2)no1,n,n,n,n,u,n
Cc1ccn2c(Nc3c(C)cccc3C)c(-c3ccc(Cl)s3)nc2c1,x,x,x,13µM,18µM,x
O=C(Cn1nnc(-c2cc(Cl)ccc2-n2cnnn2)n1)N1CCCc2ccccc21,n,n,n,u,20.6µM,n
CN(C(=O)c1cccc(NC(=O)Cc2ccc(NC(=O)C3CCCN(C(=O)CCc4ccccc4)C3)cc2)c1)C1CCC1 (configuration not stated),n,u,n,u,15µM,n
CC(=O)c1sc(Nc2nc3cc4c(cc3s2)OCO4)nc1C,n,n,n,n,u,n
Cn1c(=O)c(=O)n(C)c2cc(S(=O)(=O)NCc3ccc(Cl)cc3)ccc21,n,n,n,16µM,u,n
CCC(Cc1ccccc1)NC(=O)Cn1ncc2c3ccccc3n(Cc3ccc(F)cc3)c2c1=O (configuration not stated),x,x,x,8.2µM,8.2µM,x
SMILES,HT1080-NT tox,uPA generation,IL1B secr inh,DT40 TDP1 CPT,TDP1 cell noCPT,HT1080 IDH1KD tx
O=C(O)C1CCCCC1C(=O)Nc1nc(-c2ccc(Cl)s2)cs1 (configuration not stated),n,n,n,n,n,n
Cn1ncc2c(Nc3cccc(Cl)c3)nc(Nc3cccc(Cl)c3)nc21,15µM,n,-81,16µM,12µM,21µM
CCCCN(C)C(=O)c1ccc2c(c1)N(Cc1cccc(Cl)c1)C(=O)c1ccccc1S2=O (configuration not stated),x,x,x,8.2µM,15µM,x
CCNC(=O)C1(C)CCN1Cc1cc(-c2ccccc2)n(C)n1 (configuration not stated),n,x,n,u,u,n
Cc1cccc(NC(=O)C2CCN(S(=O)(=O)c3ccc4[nH]c5c(c4c3)CCCCC5)CC2)c1,x,x,x,20.6µM,u,x
Cc1oc(C(C)(C)C)cc1C(N)=O,n,n,n,n,n,n
O=S(=O)(c1ccc(Cl)c(NC(=S)Nc2ccccc2N2CCOCC2)c1)N1CCOCC1,n,n,n,n,n,n
CCOC(=O)C1=C(CCc2ccccc2)NC(=O)NC1c1cccc([N+](=O)[O-])c1 (configuration not stated),n,n,n,n,n,n
Cc1c(C(=O)N/N=C/c2ccc(N(C)C)cc2)[nH]c2ccc(Cl)cc12,5.8µM,n,n,5.8µM,5.8µM,u
CC1(C(=O)N2CC3(CC(c4cccc(NC(=O)COc5ccc(Cl)cc5)c4)=NO3)C[C@@H]2C(N)=O)CC1 (some centres not stated),n,n,u,13µM,14.6µM,n
CCCCCC(=O)N1C[C@@H](n2cc(C3CC3)nn2)[C@H](O)C[C@@H]1c1ccc(Cl)cc1,n,x,n,16µM,21µM,n
O=S(=O)(c1ccc(Cl)cc1)c1nc(-c2ccccc2F)oc1NCc1ccccc1,x,x,x,u,18µM,x
COc1ccc(NC(=O)N(C)C[C@H]2OCCCC[C@@H](C)Oc3ccc(NC(=O)c4ccccc4)cc3C(=O)N([C@H](C)CO)C[C@@H]2C)cc1,n,x,x,u,20.6µM,n
COc1cc(NC(=O)c2c(-c3ccc(C)cc3)nnc3ccccc23)cc(OC)c1OC,x,x,x,n,n,x
CCOc1cc(/C=N/NC(=O)C(=O)NCCCOC(C)C)cc(Br)c1O,n,n,n,n,n,n
CCOc1ccccc1CN1CCN(Cc2cc3ccccc3[nH]2)CC1CCO (configuration not stated),23µM,n,u,u,u,u
CC(C)C(N)c1csc(NC(=O)Nc2cccc(C(F)(F)F)c2)n1 (configuration not stated),21µM,x,u,15µM,15µM,23µM
COc1ccccc1Nc1nc(-c2ccccc2)nc2ccccc12,n,n,n,u,u,n
CCOc1ccc(C(=O)NCc2nnnn2-c2ccc(C)c(C)c2)cc1OCC,x,x,x,n,n,x
COCC1CCN(C(=O)c2cc(COc3ccc(F)cc3F)on2)C1 (configuration not stated),n,n,n,n,u,n
CCn1c2ccccc2c2cc(NC(=O)COC(=O)c3cc(OC)c(OC)cc3OC)ccc21,n,n,n,21µM,21µM,n
CCc1ccc(OCC(=O)c2c(O)c3ccccc3oc2=O)cc1,n,n,n,u,23.1µM,n
C=C(C1=CCN(S(=O)(=O)C(C)(C)C)[C@@H]1CCO)c1ccccc1,n,n,n,u,u,n
CCOc1ccccc1NC(=O)CN1C(=O)COc2ccc(S(=O)(=O)NC3CCCC3)cc21,x,x,x,26µM,u,x
